# CYP2C9 activ = increases human cytochrome P450 2C9 activity | P11712 | recombinant CYP2C9, luciferin-H conversion, luminescence; stronger effect = higher value; factor 1 = untreated enzyme, 0 = blocked | activation factor at 5 µM | actives 1.4% (n = 96,000);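 active means activation factor of 2 or more for CYP2C9 at a 5 µM dose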;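 further: 0 = sulfaphenazole-blocked wells and 1 = vehicle-only wells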
# CYP2C9 inh = inhibitors of human CYP2C9. inhibition, % at 5 µM. AID 777. CYP2C9 Supersomes, luciferin-H conversion, luminescence. P11712. actives 20% (n = 96,000);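 active means blocking of liver enzyme CYP2C9 beyond about 50% at 5 µM, limit read from the data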
# CD11b adhes enh = enhancers of human CD11b/CD18 binding to fibrinogen; P05107+P11215; K562 CD11b/CD18 adhesion to fibrinogen, ATPlite luminescence; activation, % at 10 µM; actives 0.07% (n = 93,000); AID 1499;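 active means 10 µM primary screen giving 50% or more activity, confirmed by 40% or more on retest at that dose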
# Target sequence (P05107 whole entry, looked up, other chains not shown): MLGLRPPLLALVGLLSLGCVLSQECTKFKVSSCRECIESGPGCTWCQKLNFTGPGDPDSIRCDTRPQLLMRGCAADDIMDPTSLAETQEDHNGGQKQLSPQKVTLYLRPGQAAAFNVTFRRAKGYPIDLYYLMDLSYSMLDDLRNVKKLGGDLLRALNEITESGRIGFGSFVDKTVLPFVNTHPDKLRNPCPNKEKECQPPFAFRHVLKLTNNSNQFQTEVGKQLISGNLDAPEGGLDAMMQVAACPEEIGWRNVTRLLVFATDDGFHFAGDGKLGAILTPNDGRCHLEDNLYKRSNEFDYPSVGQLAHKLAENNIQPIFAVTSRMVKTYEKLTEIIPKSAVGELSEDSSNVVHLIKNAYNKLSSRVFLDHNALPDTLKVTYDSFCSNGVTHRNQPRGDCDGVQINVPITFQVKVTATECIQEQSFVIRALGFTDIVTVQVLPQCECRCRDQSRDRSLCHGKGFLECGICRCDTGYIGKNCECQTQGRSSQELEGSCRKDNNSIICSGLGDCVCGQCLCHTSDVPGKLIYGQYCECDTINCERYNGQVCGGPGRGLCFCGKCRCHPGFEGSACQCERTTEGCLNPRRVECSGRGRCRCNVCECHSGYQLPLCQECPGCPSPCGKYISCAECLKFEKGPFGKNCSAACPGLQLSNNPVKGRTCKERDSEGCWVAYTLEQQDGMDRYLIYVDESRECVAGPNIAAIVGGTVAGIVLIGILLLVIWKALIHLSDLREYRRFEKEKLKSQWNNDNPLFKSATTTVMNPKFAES
# CD11b adhes inh = blocks human CD11b/CD18 adhesion to fibrinogen; inhibition, % at 10 µM; K562 CD11b/CD18 adhesion to fibrinogen, ATPlite luminescence; Mn2+ added to activate the integrin; actives 0.54% (n = 93,000); P05107+P11215; AID 1497;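 active means primary inhibition of 50% or more at 10 µM, then 40% or more on retest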
# CYP2C19 inh = blocks human cytochrome P450 2C19; P33261; CYP2C19 Supersomes, luciferin-H EGE luminescence, 30 min; inhibition, % at 5 µM; actives 21% (n = 96,000); AID 778;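 active means CYP2C19 inhibition above a set limit at 5 µM in the primary screen, cut at about 50% in these data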;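 further: plate controls were negative control wells for no effect and 2.5 mM tranylcypromine positive control for full effect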
# CYP2C19 activ = activators of human cytochrome P450 2C19; recombinant CYP2C19, luciferin-H EGE luminescence; stronger effect = higher value; 0 = fully inhibited enzyme, 1 = untreated enzyme; 96,000 tested, under 10 active; activation factor at 5 µM; P33261;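 active means activation factor of at least 2 at 5 µM in the primary screen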;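 further: 0 = wells with 2.5 mM tranylcypromine and 1 = vehicle-only wells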
# * marks the source's active call; other numbers are inactive results; · = not tested or not shown. Rows were chosen to be rich in hits. Some 28% of all compounds tested hit in one or more screens of this group.
SMILES,CYP2C9 activ,CYP2C9 inh,CD11b adhes enh,CD11b adhes inh,CYP2C19 inh,CYP2C19 activ
CCOC(=O)c1c(NC(=O)CC2SC(N)=NC2=O)sc2c1CCCC2 (stereo not given),0.4,63.9*,·,·,18.1,0.8
CN1CCN(C(c2ccc(F)cc2)c2nnnn2Cc2cccs2)CC1 (stereo not given),1.1,-8.2,0.3,-6.3,21.2,0.8
CCOCC(=O)Nc1cc(-c2cn3cccnc3n2)ccc1C,1,3.9,1.0,-5.0,-4.1,1
Cn1c(/C=N/n2cnnc2)nc2ccccc21,1.2,-16.3,2.6,1.2,1.0,1
CCCCn1c(N2CCC(Cc3ccccc3)CC2)nc2c1c(=O)[nH]c(=O)n2C,0.5,49.7,6.0,23.7,65.6*,0.3
N#CCCNC(=O)Cn1c(COc2ccc(Cl)cc2)nc2ccccc21,·,·,0.1,0.7,·,·
c1ccc(-c2nnc(SCc3nc4ccccc4[nH]3)n2Cc2ccco2)cc1,0.4,58.6*,2.3,1.1,29.1,0.7
CCn1c(COc2ccccc2)nnc1SCC(=O)Nc1cc(C)ccc1OC,2.1*,-108.0,6.8,-4.2,46.2,0.5
CC(=O)c1c(C(C)=O)c(C)n(-c2ccc(N)c(C)c2)c1C,0.6,41.5,3.0,-7.4,25.2,0.7
N#CCCn1c(C2CCCCC2)nc2ccccc21,1.2,-16.9,-2.3,5.3,-18.0,1.2
COc1ccc(-c2nc(C#N)c(NCCCN3CCOCC3)o2)cc1,0.5,49.1,0.7,-4.0,35.5,0.6
Cc1ccc(NC(=O)C2C(c3ccccc3)C=CC(c3ccccc3)C2C(=O)O)cc1 (stereo not given),0.8,24.6,-1.5,17.5,3.9,1
CC(=O)Nc1ccccc1NC(=O)CN(C)S(=O)(=O)c1ccc(C)cc1,1.2,-16.2,-5.8,-4.6,79.7*,0.2
CCOC(=O)c1cc(-c2ccccc2)nc2c1c(C)nn2-c1ccccn1,1.2,-22.1,-1.6,6.3,-7.1,1.1
CCOc1ccc(NC(=O)CSc2nnc(CCNC(=O)c3ccc(OC)cc3)n2C)cc1,0.4,56.7*,2.5,-18.8,32.6,0.7
CSc1nc2nccc(-c3ccc(-c4ccccc4)cc3)n2n1,1,0.9,1.7,9.3,-7.7,1.1
O=C(c1ccccc1)C(CCC(CN1CCOCC1)C(=O)c1ccccc1)CN1CCOCC1 (stereo not given),0.7,32.2,0.1,-12.4,69.2*,0.3
CCC(C)N1C(=O)C2C(C(=O)Nc3cccc(OC)c3)C3C=CC2(O3)C1C(=O)NC1CCCCC1C (stereo not given),0.9,12.1,28.9,-6.6,8.0,0.9
C=CCOC(=O)C1=C(C)Nc2nnnn2C1c1cccc(OC)c1OC (stereo not given),0.2,83.1*,-4.9,-22.9,58.6*,0.4
Cc1ccc(S(=O)(=O)Cn2nnnc2C(C(C)C)N2CCc3ccccc3C2)cc1 (stereo not given),0.7,25.1,1.4,3.5,32.1,0.7
COc1cccc(C(=O)NC2CCN(C(=O)N3CCCCC3)CC2)c1,0.9,5.5,-3.7,-8.7,7.4,0.9
CCC(CC)C(=O)Nc1cccc(C(=O)c2ccccc2)c1,0.4,55.4*,-2.3,6.0,69.5*,0.3
Cc1ccc(S(=O)(=O)N(CC(=O)N/N=C/c2cccc(Cl)c2)c2cccc3cccnc23)cc1,1,1.0,-0.1,-11.8,-4.4,1
COc1cc(Br)c(C(C)NC(=O)c2cccc(Br)c2)cc1OC (stereo not given),0.3,66.0*,-5.8,5.0,62.0*,0.4
O=C(CCSc1nc(-c2ccco2)cc(C(F)(F)F)n1)N1CCCc2ccccc21,0.1,92.3*,-1.9,9.7,96.2*,0
SMILES,CYP2C9 activ,CYP2C9 inh,CD11b adhes enh,CD11b adhes inh,CYP2C19 inh,CYP2C19 activ
CCCOc1ccc(N2C(=O)CC(N3CCN(c4ccccc4F)CC3)C2=O)cc1 (stereo not given),0.9,10.8,4.1,1.5,-3.3,1
O=S1(=O)C=CC(Nc2cccc(Cl)c2)C1 (stereo not given),0.3,71.0*,-0.9,-13.9,18.1,0.8
C/C(Cn1nc([N+](=O)[O-])cc1C)=N\NC(=O)COc1c(Cl)cc(Cl)cc1Cl,·,·,12.2,10.3,·,·
CC1CCc2sc3ncn4nc(C(=O)NCc5ccco5)nc4c3c2C1 (stereo not given),0.9,12.5,12.3,-43.1,-1.6,1
CC(=O)Nc1ccc(S(=O)(=O)N2CCN(C(=O)N3CCCCCC3)CC2)cc1,0.5,51.3*,-5.5,2.2,22.9,0.8
O=C1C=C(N2CCN(C3=CC(=O)CCC3)CC2)CCC1,1.1,-12.8,-0.7,-5.5,-0.1,1
c1ccc(-n2ncc3c(NCc4cccs4)ncnc32)cc1,0.2,80.9*,-1.5,-19.8,60.5*,0.4
O=C(CSc1nc2ccccc2s1)N1CCOCC1,0.7,25.9,-4.6,-43.3,78.3*,0.2
CC(C)CCNC(=O)NC(=O)COC(=O)/C=C/c1cnc2ccccc2n1,0.5,45.8,1.6,-4.0,23.2,0.8
Cc1nnc(-c2cccc(Br)c2)c2cn(-c3ccccc3Cl)nc12,0.3,65.7*,1.4,1.7,60.5*,0.4
Cc1ccc(N2CCCn3c2nc2c3c(=O)n(CC(=O)OCc3ccccc3)c(=O)n2C)cc1C,0.4,55.0*,-5.6,-2.3,22.0,0.8
CN(c1ccc(OCC(=O)N2CCCCC2)cc1)S(=O)(=O)c1cccs1,0.3,68.6*,-2.7,-14.7,47.0,0.5
Cn1c(O)c(C=Nc2ccc(Cc3ccncc3)cc2)c(=O)n(C)c1=O,0.3,73.4*,5.5,-20.4,87.8*,0.1
COCCCNC(=O)CC(NS(=O)(=O)c1ccc(Cl)cc1)c1ccco1 (stereo not given),0.5,51.8*,-5.9,-21.0,60.8*,0.4
CCOC(=O)Cc1c(C)c2ccc(N(CC)CC)cc2oc1=O,2.1*,-111.5,-9.0,0.6,3.3,1
CCC(C)(C(=O)NC1CCCCC1)N(Cc1ccco1)C(=O)c1ccccn1 (stereo not given),1,-3.6,1.3,-4.5,2.3,1
CCCc1[nH]nc2c1C(c1ccncc1)C(C#N)=C(N)O2 (stereo not given),0.6,43.8,·,·,35.3,0.6
Cc1cc2c(c(=O)o1)C(C13C=CC(CC1)C3)C(C#N)=C(N)O2 (stereo not given),0.2,75.4*,·,·,72.4*,0.3
O=C(Nc1ccccc1-c1ccccc1)c1ccco1,0.8,19.1,-0.1,6.3,28.2,0.7
COc1ccc(/C=c2/sc3n(c2=O)NC2(c4ccccc4)N(C)C(=O)N(C)C2(c2ccccc2)N=3)cc1 (stereo not given),0.4,59.8*,-3.8,-15.7,40.0,0.6
Cc1onc(-c2ccccc2Cl)c1C(=O)N1CCN(C(=O)c2ccco2)CC1,0.8,16.4,-1.3,-20.3,11.5,0.9
CCOC(=O)C1CSC(CC(=O)Nc2ccc(Cl)cc2)C(=O)N1 (stereo not given),2*,-102.5,3.2,7.4,42.3,0.6
CCOc1cc(CNCCO)cc(Br)c1OCc1ccc(Cl)cc1Cl,1.1,-7.0,·,·,38.1,0.6
CCOc1ccc(OCC)c(S(=O)(=O)N2CCCCC2)c1,0.6,39.5,2.0,-1.7,80.9*,0.2
Cc1cc(C)n(C(=O)c2cc3ccccc3c(=O)o2)n1,1.4,-44.8,·,·,-4.5,1

# Screens (PubChem BioAssay)
